Experimental data reported in ChEMBL document CHEMBL3988442, “University of Dundee, Small-Polar-MMV Screening Library” (2021).
About 13,000 (27%) of roughly 48,000 compounds showed an effect of 50% or more. This is one part of the list.

tested on: Wolbachia pipientis; assay: Anti-Wolbachia Cell-Based Screen; format: functional; set-up: scale not given: in the data most compounds retested in dose-response had high values; conditions: 5 µM

SMILES | Percent Effect
CN1CCC(c2nnc3ccc(C(=O)N4CCCCC4)cn23)C1.O=C(O)C(F)(F)F (centres undefined) | -6.443%
Cc1csc(CN(CC2CCCO2)C(=O)c2occc2C)n1 (centres undefined) | -7.004%
COc1cccc(COC(C)C(=O)NCc2nnc3n2CCC3)c1 (centres undefined) | 0.6682%
CCn1nc(C)c(CN(CCCOC)Cc2ccccn2)c1C.O=C(O)CC(O)(CC(=O)O)C(=O)O | 71.01%
COCCc1noc(CNC2CCCN(c3cccnn3)C2)n1 (centres undefined) | 6.075%
COc1ccc(NC(=O)c2nc3ccccc3n(C)c2=O)cc1OC | 120.1%
CCOc1ccc(CC(=O)N2CCCC(n3nc(C)nc3C)C2)cc1 (centres undefined) | 81.54%
Cc1ccc(N2CCCC3(COCCN(c4cnccn4)C3)C2)nn1 (centres undefined) | 122.4%
CCCN(Cc1nc2ccccc2[nH]1)Cc1ccccc1OC | -7.618%
O=C1CC2(CCN(S(=O)(=O)C3CC3)C2)CN1c1cncnc1 (centres undefined) | 7.231%
CC(C)N(C)C(=O)CN1CCCC(c2ccc(C(=O)O)cc2)C1 (centres undefined) | 0.2821%
Cn1cccc1-c1nnc(C2(c3ccc4c(c3)OCO4)CCOCC2)o1 | -12.47%
CC1=C(C#N)C(=O)NC(=O)/C1=C\c1c(C)nn(-c2ccccc2)c1O | 95.98%
COc1ccccc1CN1CC[C@]2(C[C@H](OC)CO2)C1.O=C(O)C(F)(F)F | 9.484%
Cc1nn(-c2ccc(F)cc2)c2[nH]nc(N)c12 | 1.976%
CN(Cc1cccc(-n2cccn2)c1)Cc1c[nH]cn1 | 125%
Cc1nc(NC2CCCC2)cc(C2CCN2C(=O)c2ccccn2)n1 (centres undefined) | 140.6%
O=C(Cc1ccccn1)N1CCc2nc(-c3cnccn3)nc(O)c2C1 | -13.11%
CC[C@@H](C)[C@@H](N)C(=O)Nc1cccc(-c2cnc(N)nc2)c1 | 118.7%
O=C(C1CCCOC1)N(CC(F)F)c1cccc(Cl)c1 (centres undefined) | -10.1%
OC1(CN(Cc2cccnc2)C2CCCCC2)CNCCOC1 (centres undefined) | 96.56%
CC(C)N(C(=O)N1CCn2cncc2C1)C(C)C | 10.83%
Cc1nc(C2CCCN2CCc2ccccn2)no1 (centres undefined) | 0.4664%
COc1ccc(Oc2ccc(CNC(=O)C3CCS(=O)(=O)C3)cn2)cc1 (centres undefined) | -6.307%
CN(C)CCO[C@@H]1CC[C@H]2[C@H]1OCCN2C(=O)c1ccnnc1.O=C(O)C(F)(F)F | 98%

SMILES | Percent Effect
O=S(=O)(NC1=NCN(CCc2cccs2)CN1)c1ccccc1 | 2.891%
CCc1cc(O)n2nc(C3CCCN3C(=O)c3ccccn3)cc2n1 (centres undefined) | 131.2%
COc1cccc(CNC(=O)c2nc3c(o2)CN(S(C)(=O)=O)C3)c1 | -11.41%
O=C(C1CCOC1)N1C[C@H]2CN(Cc3cccc(F)c3)C(=O)[C@H]2C1 (some centres undefined) | 101.2%
O=C1CCCN1CCCN1CCCCC1Cn1cncn1 (centres undefined) | 3.397%
Cc1csc2c(=O)n(CCSc3cnn[nH]3)cnc12 | 116%
COc1ncc(NC(=O)c2ccco2)c(OC)n1 | 4.719%
Cc1occc1C(=O)N1CC[C@@H]2[C@@H](CO[C@H]2CNS(C)(=O)=O)C1 | -7.18%
Cc1nnc(N2CCOC(C)(C(=O)N(C)C)C2)c2ccccc12 (centres undefined) | 78.63%
COc1ccc(CC(=O)N2CC[C@@H](OC)[C@@H]2Cc2cccnc2)cc1.O=C(O)C(F)(F)F | 135%
Cc1ccc(OCC(O)CN2CCC(Cn3cc(C)cn3)CC2)cc1 (centres undefined) | 122.4%
Cc1nc(CN2CCCN(CC(=O)N(C)C(C)(C)C#N)CC2)no1 | 10.3%
CCOc1ncnc2c1CCN(S(=O)(=O)CC)CC2 | -16.86%
Cc1n[nH]c(C)c1CNC(=O)NC1CCCCC1 | -5.785%
Cl.NCC1CCCCN1C(=O)Cc1cccc(Cl)c1 (centres undefined) | -19.94%
Cc1cc(C(=O)N2CCN(Cc3ccco3)C(CCO)C2)cc(=O)[nH]1 (centres undefined) | -4.439%
COc1ccccc1NC(=O)c1[nH]nc(C(C)C)c1Br | -4.147%
Cc1cc(NC(=O)N2CCCC(CO)C2)nn1-c1ccccc1Cl (centres undefined) | 6.236%
CN(C)c1ccc(CCNC(=O)C2CCC(=O)N(C3CCCC3)C2)cc1 (centres undefined) | -1.429%
Cn1nc(COCC2CC2)c2c1CCN(Cc1cccs1)C2.O=C(O)C(F)(F)F | 99.16%
O=C(c1ccncc1)N1Cc2ccccc2OC2(CCOCC2)C1 | -8.514%
COc1c(NC(=O)C(C)CCOc2ccccc2)c(C)nn1C (centres undefined) | -7.796%
CC(C)COc1cncc(NCc2nnc3ccccn23)n1 | -11.09%
CNc1nc(CNC(=O)Nc2cccc(F)c2)cs1 | -0.1987%
O=c1ccc(-c2cccs2)nn1CN1CCCCCC1 | 6.119%

SMILES | Percent Effect
Cc1cnn(CC2CN(c3ncnc4ccccc34)CCO2)c1 (centres undefined) | -26.67%
Cc1cnn(CC2CCN(c3cc(C(C)C)nc4ccnn34)CC2)c1 | -2.497%
COc1cccc(-n2nnc(C(=O)N3CCN(C)CC3C)c2C)c1 (centres undefined) | 13.25%
O=C1CC(c2ccccc2F)c2c(n3ccsc3nc2=O)N1 (centres undefined) | 13.25%
CSc1ncccc1C(=O)N1CCC(c2nc3c(C)cccc3[nH]2)CC1 | -2.536%
CS(=O)(=O)c1cccc(S(=O)(=O)NCCCN2CCNC(=O)C2)c1 | 4.336%
O=S(=O)(c1cccs1)N1CCN2C[C@H](OCC3CC3)C[C@H]2C1 | 12.99%
COc1cc(C)c(CNC(C)c2nc(C)cs2)cc1OC (centres undefined) | -0.3291%
COCCn1ccnc1CN(Cc1ccccn1)Cc1sccc1C | -1.6%
COc1cc(N2CCC3(CC2)CC(N2CCOCC2)CO3)ncn1 (centres undefined) | -10.74%
O=C(O)C(F)(F)F.c1ccc(CN2Cc3nccn3CC(Cn3cccn3)C2)nc1 (centres undefined) | 97.11%
CCC(=O)N1CCC(c2ncncc2C)CC1 | 105.8%
Cc1ccc(N2CC[C@@H]3O[C@@H](c4ccncn4)C[C@H]3C2)nn1 | 17.26%
CC(C)c1cc(C(=O)N2CCN(Cc3ccsc3)CC2)n[nH]1 | 8.435%
CCOc1c(Br)cc(CNCCc2nnc3n2CCCCC3)cc1OC.Cl | 15.42%
CCN(CC)C(=O)c1ccc(CNc2ncc(C#N)cc2Cl)cc1 | 2.172%
CCCn1nc2c(cc1=O)CN(Cc1c(C)noc1C)CC2 | -3.39%
Cc1cc2ccccc2n1CCC(=O)N1CCCCC1CCO (centres undefined) | -1.29%
CN1CCN(C2CCN(Cc3noc(C4CC4)n3)CC2)C1=O | 10.17%
Cc1cccnc1NCCNC(=O)C1CCN(Cc2ccco2)CC1 | -35.11%
CO[C@H]1CCN(Cc2cnn(C)c2)[C@@H]2CN(Cc3cccnc3)C[C@H]12.O=C(O)C(F)(F)F.O=C(O)C(F)(F)F.O=C(O)C(F)(F)F | 4.089%
Cc1ccc2nc(C(=O)N3CCNC(=O)C3c3cccc(F)c3)cn2c1 (centres undefined) | -1.772%
COc1ccncc1NC(=O)c1[nH]nc(C(C)C)c1Br | -9.572%
CCN(CCn1cccn1)C(=O)CN1C(=O)OC[C@@H]1c1ccccc1 | -1.306%
CN(C)C(=O)Cc1ccccc1NCc1cccc2cccnc12 | -12.16%

SMILES | Percent Effect
CC(=O)C(C)CC(=O)N(Cc1cccc(C)c1)C(C)C (centres undefined) | -23.01%
CC1CN(C(=O)c2cc[nH]c(=O)c2)c2ccccc21 (centres undefined) | 6.091%
Cn1ccnc1C(=O)N1CCCC1c1ccc(C(=O)N2CCOCC2)s1 (centres undefined) | -4.877%
CCCc1c(C2CCOC(C)(C)C2)nc(N)c(C#N)c1-c1cnn(C)c1 (centres undefined) | 105.7%
CC(=O)N1CCCN(C(=O)C(C)n2cncn2)CC1 (centres undefined) | 98.01%
O=C(O)C(F)(F)F.O=C1NC2(CCN(c3ncccn3)CC2)CC1c1cccnc1 (centres undefined) | -4.388%
CS(=O)(=O)c1ccc(CNC(=O)NCC2CCOC2)cc1 (centres undefined) | -15.52%
Cc1ncc2c(n1)CN(C(C(N)=O)c1ccccc1)CC2 (centres undefined) | 4.006%
CCOc1ccc(OCC(O)CN2CCN(S(C)(=O)=O)CC2)cc1 (centres undefined) | 152.9%
O=C(c1ccc2c(c1)COC2)N1CCCN(Cc2cscn2)CC1 | 97.01%
CCOC1CC2(CCN(Cc3cccn3C)CC2)C1.O=C(O)C(F)(F)F | 0.1287%
NC(=O)C1CCN(S(=O)(=O)c2cnn(-c3ccccc3)c2)CC1 | -7.83%
O=C(CC1=CCCCC1)Nc1ccc(CN2C(=O)CCC2=O)cc1 | -15.48%
O=C(NCc1ccc(F)cc1)NCC(O)(c1cccs1)C1CC1 (centres undefined) | 0.4051%
O=C(Cc1ccccn1)N1CCn2cc(Cn3cncn3)nc2C1 | 22.42%
Cc1cnn(CC2CCCN2C(=O)c2ccc3nnc(C)n3c2)c1 (centres undefined) | -11.91%
CC(=O)N1CCC(c2nc(C)cc(-c3ccccc3C(=O)O)n2)CC1 | 83.33%
CC(C)C1CN(Cc2c[nH]cn2)CCCN1CC1CC1 (centres undefined) | 17.94%
CCCc1cc(N2CCC(NC3CCS(=O)(=O)C3)CC2)nc(C)n1 (centres undefined) | -13.12%
O=C1CCC2(CCCN(C(=O)Cc3ccccn3)C2)N1 (centres undefined) | -49.82%
CC(C)Cc1cc(C(=O)N2CCC(C(=O)N3CCOCC3)CC2)on1 | -1.733%
Cc1nc(-c2cc(Cl)c3c(c2)CC(CN)O3)c[nH]1 (centres undefined) | 12.8%
CCC(C)(C)C(=O)N1CCN(C2=NCC(C)S2)CC1 (centres undefined) | -0.6002%
O=C(O)C(F)(F)F.O=C(O)C(F)(F)F.c1ccc(CN2CCc3ncnc(C4CCOC4)c3CC2)nc1 (centres undefined) | 3.596%
